GSH bead fluor – GSH bead compound fluorescence profile | fluorescence (KMESF) at 10 µM | GSH beads flow cytometry, compound fluorescence 488/530 nm; active compounds read high | actives 0.25% (n = 190,000); in the data active means fluorescence above about 89;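 further: glutathione beads carrying GST-tagged Bcl family fusion proteins plus one bare bead set; values are compound well signal with DMSO vehicle wells as background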
Avidin bead fluor – compound fluoresces at 488/530 nm on avidin beads | compound fluorescence 488/530 nm, flow cytometry; active compounds read high | fluorescence (KMESF) at 10 µM | actives 0.38% (n = 220,000); in the data active means fluorescence above about 47
RGS8-Gao reg – modulates binding of RGS8 to human Galphao; P09471; multiplexed bead flow cytometry; actives lie on both sides; response (percent of control binding), % at 10 µM; actives 0.34% (n = 220,000); AID 1423; in the data active means response below about 60% or above about 140%; inactive means in between;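 further: Galphao activated as the GDP aluminium fluoride complex binding bead-coupled RGS8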
Target sequence (P09471 whole entry, looked up): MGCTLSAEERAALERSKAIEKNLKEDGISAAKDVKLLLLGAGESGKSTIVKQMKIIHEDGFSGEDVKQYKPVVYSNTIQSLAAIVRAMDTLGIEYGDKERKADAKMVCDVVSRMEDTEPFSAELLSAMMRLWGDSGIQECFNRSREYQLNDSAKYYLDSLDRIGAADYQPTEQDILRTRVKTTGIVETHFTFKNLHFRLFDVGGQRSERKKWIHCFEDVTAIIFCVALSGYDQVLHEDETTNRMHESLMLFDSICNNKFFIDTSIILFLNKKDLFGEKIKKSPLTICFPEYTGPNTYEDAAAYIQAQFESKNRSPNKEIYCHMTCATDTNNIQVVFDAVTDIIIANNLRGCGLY
RGS4-Gao reg – modulates binding of RGS4 to human Galphao; Multiplexed bead flow cytometry; actives lie on both sides; binding response (% of control), % at 10 µM; actives 0.33% (n = 220,000); AID 1415; in the data active means binding response below about 49% or above about 150%; inactive means in between;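 further: fluorescent Galphao activated with aluminum fluoride binding bead-coupled RGS4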
RGS16-Gao HTS – regulators of human RGS16-Galphao interaction; binding response (% of control), % at 10 µM; actives 0.38% (n = 220,000); bead-based flow cytometry RGS16-Galphao binding, fluorescence; actives lie on both sides;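 further: Galphao activated by GDP with aluminum fluoride before binding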
RGS7-Gao – human RGS7-Galphao interaction regulation; P09471; Multiplexed bead flow cytometry, RGS7-Galphao binding; actives lie on both sides; binding response (% of control), % at 10 µM; actives 0.35% (n = 220,000); AID 1439; in the data active means binding response below about 49% or above about 150%; inconclusive means no clear call, values can overlap the other calls; inactive means in between;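 further: fluorescent Galphao held in activated GDP-AlF4 state binding bead-coupled RGS7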
RGS-Gao – modulates binding between human RGS4 and Galphao. shares compounds with RGS16-Gao HTS. multiplexed bead flow cytometry, RGS–Galpha-o binding. RGS4–Galpha-o binding response, % at 10 µM. actives 99% (n = 1,600). AID 1504;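 further: fluorescently labeled Galpha-o bound to GDP with aluminium fluoride binding biotinylated RGS beads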
Target sequence (P09471 whole entry, looked up): as above
Target sequence (P49798 whole entry, looked up): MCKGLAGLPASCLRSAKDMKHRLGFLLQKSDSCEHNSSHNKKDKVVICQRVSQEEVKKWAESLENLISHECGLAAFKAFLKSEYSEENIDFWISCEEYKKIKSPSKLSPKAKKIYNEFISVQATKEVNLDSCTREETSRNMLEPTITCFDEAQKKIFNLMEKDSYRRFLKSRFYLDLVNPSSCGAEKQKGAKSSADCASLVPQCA
Biotin-avidin – counter-screen: compounds disrupting biotin binding to avidin beads. streptavidin beads, fluorescein-biotin binding, flow cytometry. 1,700 tested, under 10 active. shares compounds with RGS16-Gao HTS. inhibition, % at 10 µM. AID 1783;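 active means inhibition above 50%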;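 further: median green fluorescence of gated singlet beads compared with DMSO control wells; 0% = DMSO wells and 100% = complete loss of bead fluorescence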
RGS8-Gao confirm – confirmation of regulators of human RGS8-Galphao interaction; shares compounds with RGS16-Gao HTS; bead-based flow cytometry RGS8-Galphao binding, fluorescence; actives lie on both sides; actives 3% (n = 1,700); binding response (% of control), % at 10 µM; in the data active means binding response below about 72% or above about 130%; inactive means in between;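 further: Galphao activated as GDP AlF4 complex before binding bead RGS8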
RGS7-Gao confirm – RGS7-Galphao interaction regulation, single point confirmation. shares compounds with RGS16-Gao HTS. bead-based flow cytometry RGS7-Galphao binding; actives lie on both sides. response (percent of control binding), % at 10 µM. actives 7.8% (n = 1,700); in the data active means response below about 75% or above about 130%; inactive means in between;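 further: fluorescent Galphao activated with GDP and aluminum fluoride binding bead-coupled RGS7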
RGS16-Gao conf – confirmation of regulators of human RGS16-Galphao interaction; shares compounds with RGS16-Gao HTS; bead-based flow cytometry, RGS16-Galphao binding; actives lie on both sides; response (% of control binding), % at 10 µM; actives 4% (n = 1,700); in the data active means response below about 74% or above about 130%; inactive means in between;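 further: Galphao activated as the GDP aluminium fluoride complex binding bead-coupled RGS16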
RGS4-Gao confirm – confirmation of regulators of human RGS4-Galphao interaction; shares compounds with RGS16-Gao HTS; RGS4-Galphao binding, multiplexed bead flow cytometry; actives lie on both sides; binding response (% of control), % at 10 µM; actives 4% (n = 1,700); in the data active means binding response below about 74% or above about 130%; inactive means in between
RGS19-Gao conf – confirmation of regulators of human RGS19-Galphao interaction | response (percent of control binding), % at 10 µM | shares compounds with RGS16-Gao HTS | actives 5% (n = 1,700) | bead-based flow cytometry RGS19-Galphao binding; actives lie on both sides; in the data active means response below about 50% or above about 160%; inactive means in between;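 further: 100% = no compound control and 0% = blank background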
The depositor's hits bear a star; i = inactive; ? = inconclusive; / = no result given; [ ] = dose if it differs, or a comment. A selection: hits, their analogues and other compounds. The true share with any hit is near 1.2%. Unless noted, how the calls were made is not given here.

SMILES	GSH bead fluor	Avidin bead fluor	RGS8-Gao reg	RGS4-Gao reg	RGS16-Gao HTS	RGS7-Gao	RGS-Gao	Biotin-avidin	RGS8-Gao confirm	RGS7-Gao confirm	RGS16-Gao conf	RGS4-Gao confirm	RGS19-Gao conf
CC(NC(=O)c1ccc(S(=O)(=O)C(F)F)cc1)c1ccccc1 (configuration not stated)	14	8	100	102	101	?	/	/	/	/	/	/	/
O=C(CCCn1c(=S)[nH]c2ccsc2c1=O)Nc1ccc2c(c1)OCCO2	56	18	101	105	116	108	/	/	/	/	/	/	/
O=C(c1nc2ccccn2c1CN1CCC(Cc2ccccc2)CC1)N1CCCC1	15	6	113	121	117	124	/	/	/	/	/	/	/
CCOC(=O)c1ccc(NC2OC(=O)c3ccccc32)cc1 (configuration not stated)	17	/	/	/	/	/	/	2	104	109	106	103	107
O=C(Nc1ccc([N+](=O)[O-])cc1)Nc1ccc(Cl)cc1F	24	-2	4.4*	11*	-52	-4.6*	/	0	100	102	102	99	102
Cc1nn(C)c(C(=O)NC2C3CC4CC(C3)CC2C4)c1Cl (configuration not stated)	11	5	63	87	9.8*	87	87*	0	100	94	93	96	93
Clc1cc2cccnc2c2ccccc12	10	-4	3.0*	-47*	i	-24*	/	-1	98	102	100	102	96
Cc1cccc(C(=O)Nc2ccc(C(=O)/C=C/c3cccnc3)cc2)c1	0	30	105	196*[activator]	242	186*[activator]	/	0	100	105	102	102	103
O=C(CSc1nccc(=O)[nH]1)c1cc2ccccc2o1	/	7	97	97	94	?	/	/	/	/	/	/	/
COc1cc(N(C(=O)Cc2cccs2)C(C(=O)NC2CCCCC2)c2cccc(OC)c2OC)ccc1-n1cnnn1 (configuration not stated)	10	6	82	92	24*	88	92*	0	101	105	100	101	98
COc1cc(CNCCc2ccccc2)cc(Cl)c1OCc1ccccc1	11	11	107	106	105	104	/	/	/	/	/	/	/
Cc1ccc(N=N/C(=C\O)C(=O)c2ccc(Cl)cc2)cc1	6	15	59*	42*	43	45*	/	-2	99	98	102	102	111
CCOC(=O)C1CCN(S(=O)(=O)Cc2ccccc2)CC1	23	36	102	101	104	101	/	/	/	/	/	/	/
O=C(/C=C/c1ccc(O)cc1)c1ccccc1	/	3	102	102	102	?	/	/	/	/	/	/	/
C=CCn1c(C(CCCC)CC(C)O)n[nH]c1=S (configuration not stated)	9	5	67	84	-9.0*	85	84*	0	91	88	87	90	55
CCC(C)n1c(SCC(=O)Nc2cc(C(C)(C)C)nn2-c2ccccc2)nc2ccccc2c1=O (configuration not stated)	11	5	100	100	100	102	/	/	/	/	/	/	/
CCC1(C(=O)OC)NC(c2cccc(F)c2)C2C(=O)N(C)C(=O)C21 (configuration not stated)	17	23	101	100	104	103	/	/	/	/	/	/	/
CCOC(=O)C1=C(C)N=C2SC(CC)C(=O)N2C1c1cccc(F)c1 (configuration not stated)	19	/	/	/	/	/	/	-2	98	93	99	99	98
COc1ccc(S(=O)(=O)Cc2ccc(C(=O)NCCc3ccc(S(N)(=O)=O)cc3)o2)cc1	22	9	121	105	183*[activator]	110	105*	-1	107	85	110	93	66
Cc1ccc(OCCCCNC2CCCCC2)c(C)c1	13	8	98	97	97	101	/	/	/	/	/	/	/
O=C1CS/C(=N/N=C/c2c[nH]c3ccccc23)N1	/	8	115	155*[activator]	176*[activator]	?	/	0	94	89	91	93	73
O=C(CN1C(=O)NC2(CCCC2)C1=O)NCCC1=CCCCC1	12	14	31*	37*	27	29*	/	-1	101	98	101	99	98
CN(c1ccccc1)c1nc2ccsc2c(=O)s1	32	169*	97	127	113	247*[activator]	127*	-2	100	102	100	99	99
O=C(c1cccs1)N1CCc2ccccc21	27	4	126	154*[activator]	136	153*[activator]	/	0	92	86	89	89	90
c1ccc(N(c2ccccc2)c2nc(-n3ccnc3)nc(-n3ccnc3)n2)cc1	43	/	/	/	/	/	/	0	101	101	102	101	113
N#Cc1c(C(F)(F)F)cc(C2CC2)[nH]c1=O	23	85*	93	109	106	184*[activator]	109*	1	91	91	92	90	79
O=C(CSc1ncn[nH]1)c1cc2ccccc2o1	22	33	112	265*[activator]	219*[activator]	243*[activator]	/	-1	98	100	96	96	70
Cc1ccc2[nH]c(-c3ccccc3)cc(=O)c2c1	12	33	96	98	94	103	/	/	/	/	/	/	/
Cc1ccccc1-n1sc2cc(F)ccc2c1=O	7	2	37*	90	4.8*	104	90*	/	/	/	/	/	/
Cc1ccccc1NC(=O)Cn1nnc(-c2ccc(CN3CCC(C)CC3)cc2)n1	/	8	105	103	102	?	/	/	/	/	/	/	/
